# Hit rate of the full screen: of about 16,000 compounds, about 5,700 (36%) were called active. Not shown: some 24% with an inconclusive outcome. This is one part of the list. A number with no mark means an inactive call. Calls come from the whole dose curve; as a rule, active = well fitted curve in the direction sought with a large enough effect; inconclusive = small, poorly fitted or top-dose-only effect, or effect the other way; inactive = no such curve, though single readings can be large or run the other way.
# Molecular target: Cytochrome P450 1A2 (Homo sapiens) (UniProt P05177)
# Sequence (P05177 whole entry, looked up): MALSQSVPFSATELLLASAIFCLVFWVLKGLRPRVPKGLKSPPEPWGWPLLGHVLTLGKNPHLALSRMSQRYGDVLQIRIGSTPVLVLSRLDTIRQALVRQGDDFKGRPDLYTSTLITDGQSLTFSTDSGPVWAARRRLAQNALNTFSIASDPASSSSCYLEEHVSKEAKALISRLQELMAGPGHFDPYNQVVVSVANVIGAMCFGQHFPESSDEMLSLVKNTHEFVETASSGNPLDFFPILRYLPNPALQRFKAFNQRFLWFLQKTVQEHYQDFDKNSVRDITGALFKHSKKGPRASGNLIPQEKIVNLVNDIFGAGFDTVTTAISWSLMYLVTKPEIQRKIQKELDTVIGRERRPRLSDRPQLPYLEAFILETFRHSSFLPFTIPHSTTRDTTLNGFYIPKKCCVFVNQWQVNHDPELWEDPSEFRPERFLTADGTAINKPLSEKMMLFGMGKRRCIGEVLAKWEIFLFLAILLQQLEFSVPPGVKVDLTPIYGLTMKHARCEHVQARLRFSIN
# Experiment: Cytochrome panel assay with activity outcomes
# Conditions: recombinant CYP, pro-luciferin dealkylation, luminescence, p450-cyp1a2; series mostly up to 57.1 µM
# % is set by controls: 0 for no effect and ±100 for the full control effect.
Compound,"activity, negative = inhibition",AC50
COc1ccc(-c2ccc(N)[n+](CCCC(=O)O)n2)cc1,–,inactive
CC(Cc1ccccc1)C(=O)NCc1ccccn1 (configuration not stated),–,15.8 µM (active)
CCC(=O)Nc1cccc(C(=O)/C=C/c2ccccc2)c1,–,1 µM (active)
N#Cc1nc(COc2ccccc2Cl)oc1NCc1ccco1,–,14.1 µM (active)
CN(NC(=O)NN)c1ncc(C(F)(F)F)cc1Cl,–,14.1 µM (active)
COc1ccccc1NC(=O)N1CCC(c2nnc(SCC(N)=O)n2C)CC1,–,inactive
COc1ccc(OC)c(Nc2nc(-c3cccc([N+](=O)[O-])c3)nc3ccccc23)c1,–,inactive
NS(=O)(=O)c1ccc(NS(=O)(=O)c2ccc(NC(=O)c3ccc(-c4ccccc4)cc3)cc2)cc1,–,inactive
Clc1cccc(Cl)c1NC1=NCCN1,–,inactive
N#Cc1ccc(CN2CCC3(CC2)CCN(C(=O)c2cc(C(F)(F)F)cc(C(F)(F)F)c2)CC3)cc1,–,inactive
CC1CCC(=NNC(=O)Cc2ccccc2)CC1 (configuration not stated),–,inactive
O=C1C2=CC[C@H]3C(=O)N(c4cccc(Oc5ccccc5)c4)C(=O)[C@@H]3[C@@H]2[C@H](O)[C@@H]2O[C@H]12,-1.58% [at 11.4 µM],–
CCCCc1cc2ccccc2c(OCCN(C)C)n1,–,0.0794 µM (active)
CC(C)c1ccccc1S(=O)c1ccccc1C(C)(C)O (configuration not stated),-10.7% [at 2.29 µM],–
CCCOC(=O)c1ccc(NC(=O)c2cn(CC)c3nc(C)ccc3c2=O)cc1,–,inactive
Cc1ccc2c(c1)N(CCC(=O)NCc1cccnc1)C(=O)CO2,–,3.16 µM (active)
COc1ccc(NC(=O)N2CCCC2C(=O)Nc2ccccc2)cc1 (configuration not stated),–,inactive
CO[C@H]1COC(=O)CCC[C@@H](C)[C@H](OC)COC(=O)[C@@H](C)NC(=O)C/C=C\[C@@H]1C,3.63% [at 11.4 µM],–
CCCC1(C(=O)OC)C=C2C(=C(c3ccccc3)C(=O)C2C)CN1 (configuration not stated),–,15.8 µM (active)
CS(=O)(=O)N1CCC2(CC1)CN(C(=O)Nc1ccccc1)C2,–,inactive
C=CCNC(=O)/C(=C\C=C\c1ccccc1)NC(=O)c1ccc(OCCCC)cc1,–,inactive
Cc1nc2cnc(Oc3ccccc3)nc2n(C)c1=O,–,12.6 µM (active)
Clc1ccc2c(c1)N(CCCN1CCCC13CCCCC3)c1ccccc1S2,-6.18% [at 2.29 µM],–

Compound,"activity, negative = inhibition",AC50
CC(=O)N1CCC2(CCN(Cc3ccncc3)CC2)CC1,–,inactive
CCc1cc2c(nc1CC)CCN(CC/C(C)=N/O[C@@H](C)CN1CCCc3nc(C)c(C)cc31)C2,5.54% [at 11.4 µM],–
Cn1cccc1C(=O)N1CCC2(CCN(C(=O)Nc3ccccc3)CC2)CC1,–,inactive
COc1cccc(-c2cc(C(F)(F)F)nc(N3CCOCC3)n2)c1,–,0.794 µM (active)
CCOC(=O)c1sc2nc(CC(=O)OC)nc(NCc3ccc(F)cc3)c2c1C,–,14.1 µM (active)
Cc1sc(NC(=O)/C=C/c2ccc(C(C)C)cc2)c(C#N)c1C,–,inactive
Cc1ccc(S(=O)(=O)Nc2ccc(=O)n(Cc3ccc(Cl)c(Cl)c3)c2)cc1,–,25.1 µM (active)
COc1ccc2c(Cc3c4ccccc4cc4ccccc34)cncc2c1O,–,0.126 µM (active)
CCCN(CCC)CCCNS(=O)(=O)c1cc(Br)cc2c1N(C(C)=O)CC2,–,inactive
N[C@@H](C(=O)O)[C@H](CC(=O)O)c1ccc(Cl)cc1,–,inactive
O=C1c2ccccc2NC(c2ccc(F)cc2)N1Cc1ccco1 (configuration not stated),–,25.1 µM (active)
COc1cc(/C=C/C(=O)N2CCN(CC(O)COc3ccccc3)CC2)cc(OC)c1OC (configuration not stated),–,inactive
Cc1c(-n2cc(C(=O)c3cc(Cl)ccc3O)cc(C#N)c2=O)c(=O)n(-c2ccccc2)n1C,–,inactive
CCCCNc1nc(-c2ccccc2)c(C(=O)OCC)cc1C#N,–,4.47 µM (active)
COCCn1c(=O)c(-c2ccc(F)cc2)nc2cncnc21,–,0.501 µM (active)
O=C(CSc1nc2ccccc2c2ccccc12)c1ccccc1,–,0.251 µM (active)
CCO/C(C)=N/n1c2nc3ccccc3nc2c2c(=O)n(CC(C)C)c(C)nc21,–,inactive
Cc1noc(C)c1-c1cc(Nc2ccc(F)cc2)ncn1,–,0.501 µM (active)
CN(C)c1ccc(-c2ccc3ncnc(-n4ccnc4)c3c2)cc1,–,0.316 µM (active)
CC(C)=NO[C@@H](C)CN1CCCCc2nc(C)c(C)cc21,-10.5% [at 11.4 µM],–
CC[C@]1(O)C[C@H]2CN(CCc3c([nH]c4ccccc34)[C@](C(=O)OC)(c3cc4c(cc3OC)N(C=O)[C@H]3[C@@](O)(C(=O)OC)[C@H](OC(C)=O)[C@@]5(CC)C=CCN6CC[C@]43[C@H]65)C2)C1,–,inactive
CO[C@@H]1COC(=O)C/C=C\[C@@H](C)[C@H](OC)COC(=O)[C@H](COCc2ccccc2)NC(=O)C/C=C\[C@H]1C,-0.402% [at 11.4 µM],–
c1ccc2sc(NC3=NCN(C4CCCCCC4)CN3)nc2c1,–,inactive

Compound,"activity, negative = inhibition",AC50
Cc1cc(C)n(-c2nc(Nc3ccccc3C)nc(-n3nc(C)cc3C)n2)n1,–,inactive
CC1CCN(C(=O)CN(C)S(=O)(=O)c2cccc3nsnc23)CC1,–,inactive
Oc1ccc2ccccc2c1/C=C\c1ccc2c(Br)cc(Br)c(O)c2n1,–,3.98 µM (active)
O=C1CN(c2nc(-c3ccccc3)c3cc(Br)ccc3n2)c2ccccc2N1,–,2.51 µM (active)
Cn1c(=O)c2cc(S(=O)(=O)NCCC(=O)NCc3ccccc3Cl)ccc2n(C)c1=O,–,inactive
Cc1nc2sc(C#N)c(N)c2c2c1CCCC2,–,2 µM (active)
CCCC[C@@H]1C[C@H]1C(NC(=O)Cc1ccccc1)c1ccc(-c2ccccc2)cc1 (some centres not stated),–,inactive
COc1ccc(NC(=O)c2cc(-c3ccccc3Cl)no2)cc1,–,2.24 µM (active)
O=C(Nc1ncn[nH]1)c1ccc([N+](=O)[O-])cc1[N+](=O)[O-],–,inactive
CN(C)Cc1ccccc1-c1cc(N(C)Cc2ccco2)ncn1,–,15.8 µM (active)
C[C@H](C(=O)O)c1cccc(Oc2ccccc2)c1,–,inactive
COc1ccccc1CN1CCCC2(CCN(C(=O)c3cccn3C)CC2)C1,–,inactive
FC(F)(F)c1ccc(/C=N/N2CCN(Cc3cccc4ccccc34)CC2)cc1,–,inactive
COc1ccccc1N1CCN(Cc2cc(=O)n3ccsc3n2)CC1,–,inactive
O=[N+]([O-])c1ccc(Cl)c(CNc2ncnc3c2ncn3[C@@H]2CCCCO2)c1,–,5.01 µM (active)
O=C(Nc1ccccc1N1CCN(C(=O)c2ccc(Cl)cc2)CC1)c1cc(Br)ccc1Cl,–,inactive
CCOC(=O)N1CCN(C(=O)c2cnc3n(c2=O)CCS3)CC1,–,inactive
CN1CC[C@@]2(CCCN(C(=O)c3cccc(F)c3)C2)C1,–,inactive
CCCCCCCCCCn1c2c(c(=N)c3c1CCC3)CCC2,–,14.1 µM (active)
CCOc1ccc(CNC(=O)C2CCC(=O)N2C2CCCC2)cc1OC (configuration not stated),–,inactive
CCC(C)(C(=O)NC1CCCC1)N(Cc1ccco1)C(=O)c1ccccn1 (configuration not stated),–,inactive

# — PubChem BioAssay AID1851 (National Center for Advancing Translational Sciences (NCATS), 2009)
